Laboratory results taken from PubChem BioAssay (NCATS).
Records with an inconclusive call do not appear. Where a call stands in place of a potency, no number is given. Calls of active or inactive are those of the source. Unless noted, the call rests on the fitted dose curve; in most records, active means well fitted curve in the direction sought with a large enough effect; inconclusive means small, poorly fitted or top-dose-only effect, or another doubt; inactive means no such curve, though single readings can be large; an effect the other way counts as inactive or inconclusive.

Columns and labels:
[1] = P-glycoprotein substrates identified in KB-8-5-11 adenocarcinoma cell line, qHTS therapeutic library screen (AID 1346987); further: nearly all actives have a fitted effect of over 65% in size; further: potency means the concentration at half of the fitted maximal effect
Procedure, shortened: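 Compounds are pinned in dose-response onto KB-8-5-11 cells (500 cells/well, colchicine-free medium) and left 72 h at 37 degree C. CellTiter-Glo luminescence then yields AC50 values.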

[2] = target: Atrial natriuretic peptide receptor 1 (Homo sapiens) (UniProt P16066); assay: Natriuretic polypeptide receptor (hNpr1) antagonism - Pilot screen (AID 1347049; calls by dose curve;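 further: HEK293 cells with hNpr1 and GloSensor cGMP luciferase stimulated by 0.1 nM hNppA; agonist-evoked cGMP luminescence read 20 min after hNppA addition; series mostly up to about 58 µM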)
Procedure, shortened: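 Cells expressing receptor plus cGMP biosensor are seeded and incubated overnight at 37C, then loaded with GloSensor reagent (2% final) at room temperature for 2 h. Library compounds go on for 30 min. A pre-read precedes agonist (hNppA, 0.1 nM final) and a 20-min readout.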

[3] = NS1 protein of Zika virus - qHTS assay to identify small molecule inhibitors in human HEK 293 cells (AID 1347053); further: nearly all actives have a fitted effect of over 55% in size; further: potency means the concentration at half of the fitted maximal effect
Procedure, shortened: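 Readout was TR-FRET using paired anti-NS1 antibodies after 24 h infection of HEK 293 cells with ZIKV MR766 (MOI = 0.5). Compound preceded virus by 1 h; reduced signal reflects lower NS1 expression.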

[4] = target: Parathyroid hormone/parathyroid hormone-related peptide receptor (Homo sapiens) (UniProt Q03431); assay: qHTS for PTHR1 Agonists: Optimization Screen against the NCGC LOPAC library (AID 1347079);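 further: GloSensor cAMP luminescence in HEK-293 GP2 cells expressing human PTHR1 with IBMX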
Procedure, shortened: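 HEK-293 GP2 cells, PTHR1 + GloSensor cAMP; 3000 cells/well, o/n. Luciferin + IBMX 0.5mM each (stock), 1 hr 37C. Cpd titration, 1 hr 37C. Lum after 15 min RT. Ctrl M-PTH(1-15) top 10uM.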

[5] = qHTS for Inhibitors of the Functional Ribonucleoprotein Complex (vRNP) of Lassa (LASV) Arenavirus: LASV Primary Screen - GLuc reporter signal (AID 1347082; calls by dose curve; tested in HEK293 reporter line; further: nearly all actives have a fitted effect of over 60% in size; further: potency means the concentration at half of the fitted maximal effect)
[6] = qHTS for Inhibitors of the Functional Ribonucleoprotein Complex (vRNP) of Lassa (LASV) Arenavirus: Viability assay - alamar blue signal for LASV Primary Screen (AID 1347083; calls by dose curve; tested in HEK293 reporter line; further: nearly all actives have a fitted effect of over 80% in size; further: potency means the concentration at half of the fitted maximal effect)
[7] = qHTS for Inhibitors of the Functional Ribonucleoprotein Complex (vRNP) of Lymphocytic Choriomeningitis Arenaviruses (LCMV): Viability assay - alamar blue signal for LCMV Primary Screen (AID 1347085; calls by dose curve; tested in HEK293 reporter line; further: nearly all actives have a fitted effect of over 80% in size; further: potency means the concentration at half of the fitted maximal effect)
[8] = target: Nucleoprotein (Lymphocytic choriomeningitis virus (strain Armstrong)) (UniProt P09992); assay: qHTS for Inhibitors of the Functional Ribonucleoprotein Complex (vRNP) of Lymphocytic Choriomeningitis Arenaviruses (LCMV): LCMV Primary Screen - GLuc reporter signal (AID 1347086; calls by dose curve; further: nearly all actives have a fitted effect of over 70% in size; further: potency means the concentration at half of the fitted maximal effect)
[9] = P-glycoprotein substrates identified in KB-3-1 adenocarcinoma cell line, qHTS therapeutic library screen (AID 1346986); further: nearly all actives have a fitted effect of over 60% in size
Procedure, shortened: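 72 h cell-killing screen, 500 cells/well, CellTiter-Glo luminescence. Paired lines KB-3-1/KB-8-5-11; P-gp dependence checked by tariquidar co-treatment and HEK-293 MDR-19 versus empty-vector cells.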

[10] = qHTS of pediatric cancer cell lines to identify multiple opportunities for drug repurposing: Primary screen for TC32 cells (AID 1347089); further: nearly all actives have a fitted effect of over 60% in size; further: potency means the concentration at half of the fitted maximal effect
Procedure, shortened: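 qHTS, TC32, 48 h drug treatment, CellTiter-Glo luminescence as a proxy for metabolically active cells; primary top concentration 46 µM (MIPE 11-pt, NPC 8-pt); confirmatory 11-pt.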

[11] = qHTS of pediatric cancer cell lines to identify multiple opportunities for drug repurposing: Primary screen for SJ-GBM2 cells (AID 1347091); further: potency means the concentration at half of the fitted maximal effect
Procedure, shortened: (§1)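 Eight- or eleven-point concentration series, 48 h treatment at 37 degrees C in growth media; readout CellTiter-Glo luminescence. Potency and efficacy were taken from the concentration-response curves.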

[12] = qHTS of pediatric cancer cell lines to identify multiple opportunities for drug repurposing: Primary screen for SK-N-MC cells (AID 1347093); further: potency means the concentration at half of the fitted maximal effect
Procedure, shortened: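 Metabolically active cells were quantified by ATP-dependent luminescence (CellTiter-Glo, 15 min at room temperature) following 48 h treatment. Cells had been plated at 500-1,000 per well and settled for 5 h beforehand.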

[13] = qHTS of pediatric cancer cell lines to identify multiple opportunities for drug repurposing: Primary screen for BT-37 cells (AID 1347094); further: potency means the concentration at half of the fitted maximal effect
Procedure, shortened: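 Cells seeded at 500-1,000 cells/well in growth media, rested 5 hours at 37 degrees C, 5% CO2, then dosed; MIPE compounds at 11-point (from 0.78 nM) and NPC at 8-point (from 0.59 nM) final concentrations. Viability by CellTiter-Glo luminescence after 48 hours.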

[14] = qHTS of pediatric cancer cell lines to identify multiple opportunities for drug repurposing: Primary screen for DAOY cells (AID 1347090); further: nearly all actives have a fitted effect of over 55% in size; further: potency means the concentration at half of the fitted maximal effect
Procedure, shortened: as §1

[15] = qHTS of pediatric cancer cell lines to identify multiple opportunities for drug repurposing: Primary screen for A673 cells (AID 1347092); further: nearly all actives have a fitted effect of over 45% in size; further: potency means the concentration at half of the fitted maximal effect
Procedure, shortened: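 Luminescence from CellTiter-Glo, taken after 15 min at room temperature, served as the proxy for metabolically active cells following 48 h treatment. Both potency and efficacy were taken from curves fitted to the titration data.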

Sequence of Nucleoprotein (Lymphocytic choriomeningitis virus (strain Armstrong)) (P09992 whole entry, looked up): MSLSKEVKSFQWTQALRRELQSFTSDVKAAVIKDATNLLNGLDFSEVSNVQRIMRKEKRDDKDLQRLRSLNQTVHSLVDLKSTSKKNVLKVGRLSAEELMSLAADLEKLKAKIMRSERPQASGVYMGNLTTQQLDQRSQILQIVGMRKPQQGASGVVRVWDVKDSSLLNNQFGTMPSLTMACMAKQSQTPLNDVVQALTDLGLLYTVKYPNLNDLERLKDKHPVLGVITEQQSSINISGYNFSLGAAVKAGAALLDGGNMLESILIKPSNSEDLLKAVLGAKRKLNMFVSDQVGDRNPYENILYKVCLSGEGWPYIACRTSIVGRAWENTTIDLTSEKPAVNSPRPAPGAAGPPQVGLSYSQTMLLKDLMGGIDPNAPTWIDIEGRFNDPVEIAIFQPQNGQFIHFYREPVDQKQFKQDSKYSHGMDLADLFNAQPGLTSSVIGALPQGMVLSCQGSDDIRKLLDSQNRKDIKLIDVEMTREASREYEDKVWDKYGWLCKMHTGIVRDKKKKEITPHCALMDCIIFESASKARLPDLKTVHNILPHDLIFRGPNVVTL
Sequence of Parathyroid hormone/parathyroid hormone-related peptide receptor (Homo sapiens) (Q03431 whole entry, looked up): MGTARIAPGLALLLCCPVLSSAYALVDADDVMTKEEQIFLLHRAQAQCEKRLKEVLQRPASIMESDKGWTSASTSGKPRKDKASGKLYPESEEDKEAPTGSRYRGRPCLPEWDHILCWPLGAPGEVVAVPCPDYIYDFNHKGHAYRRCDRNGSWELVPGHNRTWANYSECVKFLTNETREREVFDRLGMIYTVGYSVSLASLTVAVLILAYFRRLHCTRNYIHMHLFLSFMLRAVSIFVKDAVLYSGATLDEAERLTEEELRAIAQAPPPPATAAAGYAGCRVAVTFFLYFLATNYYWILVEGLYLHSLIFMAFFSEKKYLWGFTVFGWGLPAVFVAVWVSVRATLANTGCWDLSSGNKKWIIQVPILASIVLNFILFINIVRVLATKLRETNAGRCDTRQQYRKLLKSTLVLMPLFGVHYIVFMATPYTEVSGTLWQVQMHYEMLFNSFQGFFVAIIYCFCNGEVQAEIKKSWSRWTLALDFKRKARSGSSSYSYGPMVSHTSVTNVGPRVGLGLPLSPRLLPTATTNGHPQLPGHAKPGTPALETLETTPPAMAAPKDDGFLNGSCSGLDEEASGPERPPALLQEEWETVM
Sequence of Atrial natriuretic peptide receptor 1 (Homo sapiens) (P16066 whole entry, looked up): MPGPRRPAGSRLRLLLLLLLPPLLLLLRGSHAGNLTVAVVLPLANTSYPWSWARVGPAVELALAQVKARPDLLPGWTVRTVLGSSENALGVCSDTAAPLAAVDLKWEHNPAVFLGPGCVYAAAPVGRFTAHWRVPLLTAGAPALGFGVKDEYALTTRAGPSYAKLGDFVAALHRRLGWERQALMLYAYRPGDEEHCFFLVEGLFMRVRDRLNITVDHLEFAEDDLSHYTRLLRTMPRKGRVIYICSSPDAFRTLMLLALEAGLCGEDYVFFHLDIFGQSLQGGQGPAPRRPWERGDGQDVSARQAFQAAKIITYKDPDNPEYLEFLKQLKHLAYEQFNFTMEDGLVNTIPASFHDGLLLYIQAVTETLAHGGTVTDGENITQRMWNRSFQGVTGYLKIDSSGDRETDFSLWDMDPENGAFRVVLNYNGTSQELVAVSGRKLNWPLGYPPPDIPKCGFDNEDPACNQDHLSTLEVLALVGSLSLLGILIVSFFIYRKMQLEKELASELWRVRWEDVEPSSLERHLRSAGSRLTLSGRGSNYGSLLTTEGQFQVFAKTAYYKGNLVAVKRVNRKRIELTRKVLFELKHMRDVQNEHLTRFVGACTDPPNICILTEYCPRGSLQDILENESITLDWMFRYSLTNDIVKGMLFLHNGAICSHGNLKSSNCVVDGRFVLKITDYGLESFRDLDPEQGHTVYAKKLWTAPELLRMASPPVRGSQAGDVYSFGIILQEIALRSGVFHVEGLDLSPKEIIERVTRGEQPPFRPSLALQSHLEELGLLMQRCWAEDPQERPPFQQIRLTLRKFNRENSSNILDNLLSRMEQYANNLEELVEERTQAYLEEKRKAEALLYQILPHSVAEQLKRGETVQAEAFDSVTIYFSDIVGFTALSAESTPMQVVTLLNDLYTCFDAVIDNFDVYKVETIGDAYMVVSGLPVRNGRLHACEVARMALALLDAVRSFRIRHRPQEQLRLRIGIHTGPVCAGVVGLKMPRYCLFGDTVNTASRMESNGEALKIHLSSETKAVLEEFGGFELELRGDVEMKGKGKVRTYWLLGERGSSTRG

| Compound | Potency [1] | Potency [2] | Potency [3] | outcome [4] | Potency [5] | Potency [6] | Potency [7] | Potency [8] | Potency [9] | Potency [10] | Potency [11] | Potency [12] | Potency [13] | Potency [14] | Potency [15] |
| --- | --- | --- | --- | --- | --- | --- | --- | --- | --- | --- | --- | --- | --- | --- | --- |
| c1ccc(C2(c3ccccc3)CC2C2=NCCN2)cc1 (stereo not drawn) | inactive | inactive | inactive | inactive | inactive | inactive | inactive | inactive | – | – | – | – | – | – | – |
| CC(C)[C@]12O[C@H]1[C@@H]1O[C@]13[C@]1(O[C@H]1C[C@H]1C4=C(CC[C@@]13C)C(=O)OC4)[C@@H]2O | 20.6 nM (active) | – | – | – | – | – | – | – | – | – | – | – | – | – | – |
| Cc1ccccc1-n1c(Cn2ncc3c(N)ncnc32)nc2cccc(C)c2c1=O | inactive | – | inactive | – | – | 485 nM (active) | 137 nM (active) | 193 nM (active) | inactive | 7390 nM (active) | 7.4 nM (active) | 13.2 nM (active) | 8.6 nM (active) | – | – |
| CSCC[C@@H](NC(=O)[C@@H](Cc1ccccc1)NC(=O)CNC(=O)CNC(=O)[C@@H](N)Cc1ccc(O)cc1)C(=O)O | inactive | – | inactive | – | inactive | inactive | inactive | inactive | – | inactive | inactive | inactive | inactive | inactive | inactive |
| Cc1ccc(Cl)c(O)c1 | inactive | – | inactive | – | inactive | inactive | inactive | inactive | – | inactive | inactive | inactive | inactive | inactive | inactive |
| Nc1c(Cl)c(Cl)c(Cl)c(Cl)c1Cl | inactive | – | inactive | – | inactive | inactive | inactive | inactive | – | inactive | inactive | inactive | inactive | inactive | inactive |
| Cc1cc(O)ccc1Cl | inactive | – | inactive | – | inactive | inactive | inactive | inactive | – | inactive | – | inactive | inactive | inactive | inactive |
| C[C@]12CCC(=O)C(O)=C1CC[C@@H]1[C@H]3CCC(=O)[C@@]3(C)CC[C@@H]12 | inactive | – | inactive | – | inactive | inactive | inactive | inactive | – | inactive | inactive | inactive | inactive | inactive | inactive |
| O=C(O)CNC(=O)c1c(O)c2ccccc2n(Cc2ccccc2)c1=O | inactive | – | inactive | – | inactive | inactive | inactive | inactive | – | inactive | inactive | – | inactive | inactive | – |
| O=C(O)COc1ccccc1 | inactive | – | inactive | – | inactive | inactive | inactive | inactive | – | inactive | – | inactive | inactive | inactive | inactive |
| C[C@]12CC[C@H]3[C@@H](CCC4=CC(=O)CC[C@@]43C)[C@H]1CC[C@H]2O | 11800 nM (active) | – | inactive | – | inactive | inactive | inactive | inactive | – | inactive | inactive | inactive | – | inactive | – |
| O=C(O)COc1nc(Cl)c(Cl)cc1Cl | inactive | – | inactive | – | inactive | inactive | inactive | inactive | – | inactive | inactive | 1 nM (active) | inactive | inactive | inactive |
| CC(C)N[C@@H]1CCn2c(=O)[nH]c3cccc(c32)[C@@H]1O | inactive | – | inactive | – | 8630 nM (active) | 19300 nM (active) | 4850 nM (active) | 2730 nM (active) | – | inactive | 6620 nM (active) | 1050 nM (active) | 27300 nM (active) | 1180 nM (active) | 833 nM (active) |
| COC1=CC(C)=C[C@@H](C)[C@@H](O)[C@@H](C)CC(C)=CC=C[C@H](OC)[C@H]([C@@H](C)[C@@H](O)[C@H](C)[C@@]2(O)C[C@@H](O)[C@H](C)[C@@H](C(C)C)O2)OC1=O | 14.8 nM (active) | – | 1.2 nM (active) | – | 109 nM (active) | 76.9 nM (active) | 34.3 nM (active) | 48.5 nM (active) | – | 330 nM (active) | 1 nM (active) | 2.1 nM (active) | 3.4 nM (active) | 2.3 nM (active) | 3.7 nM (active) |
| O=C(O)c1cc(Oc2ccc(C(F)(F)F)cc2Cl)ccc1[N+](=O)[O-] | inactive | – | inactive | – | inactive | inactive | inactive | inactive | – | inactive | inactive | inactive | inactive | inactive | inactive |
| O=[N+]([O-])/N=C1\NCCN1Cc1ccc(Cl)nc1 | inactive | – | inactive | – | inactive | inactive | inactive | inactive | – | inactive | – | inactive | inactive | inactive | inactive |
| CCOC(=O)c1cncn1[C@H](C)c1ccccc1 | inactive | – | inactive | – | inactive | inactive | inactive | inactive | – | inactive | inactive | inactive | inactive | inactive | inactive |
| COCCOCCO | inactive | – | inactive | – | inactive | inactive | inactive | inactive | – | inactive | inactive | inactive | inactive | inactive | inactive |
| CC(=CCCC1=CCC(C2=CC(=O)OC2O)OC1O)CCC1=C(C)CCCC1(C)C (stereo not drawn) | inactive | – | inactive | – | inactive | inactive | inactive | inactive | – | inactive | inactive | – | inactive | inactive | inactive |
